Results filed as inconclusive are left out. The source made the active and inactive calls. How the source made its calls, unless noted: active means hit-call score of the fitted dose curve at least 0.9, where 1 is the maximum; inactive means score below 0.9.

One may read the AC50 as the concentration giving half of the maximal activity seen.

Assay [1] has as its target Estrogen receptor (Homo sapiens) (UniProt P03372). Kind of assay: OT_ERa_GFPERaERE_0120: Odyssey Thera (OT) 2-hour HeLa Transcription Induction Assay for Estrogen Receptor (AID 2283382; active means hit-call score of the fitted dose curve at least 0.9, where 1 is the maximum). The procedure, abridged:
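Measures ESR1 pathway reporter gain-of-signal in HeLa cells after a 2-hour treatment, detected as fluorescent protein induction by microscopy, DMSO as baseline.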

Assay [2] addresses Bile acid receptor (Homo sapiens) (UniProt Q96RI1). Kind of assay: OT_FXR_FXRSRC1_0480: Odyssey Thera (OT) 8-hour HEK293T Protein-Complementation Assay for Farnesoid X receptor/SRC-1 Co-activator (AID 2283383; active means hit-call score of the fitted dose curve at least 0.9, where 1 is the maximum). In a few lines:
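Co-activator recruitment to FXR was measured in living HEK293T cells, where interaction of the two fused partners restored an active fluorescent reporter. Signal gain after 8 h treatment was referenced to DMSO.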

The target in assay [3] is Peroxisome proliferator-activated receptor gamma (Homo sapiens) (UniProt P37231). Kind of assay: OT_PPARg_PPARgSRC1_0480: Odyssey Thera (OT) 8-hour Protein-Complementation Assay for Peroxisome Proliferator-activated Receptor Gamma / SRC-1 Co-activator (AID 2283387; active means hit-call score of the fitted dose curve at least 0.9, where 1 is the maximum;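 further: nuclear to cytoplasmic split Venus YFP fluorescence ratio reporting PPARg SRC-1 interaction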). The procedure, abridged: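 HEK293T transiently transfected with PPARg and SRC-1 fused to Venus YFP fragments, compounds 8 h at 37C. Fixed, Draq5-stained cells imaged; nuclear/cytoplasmic 488 nm fluorescence ratio over at least 350 cells per image; gain fitted versus DMSO.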

Assay [4] has the same target. As to the kind of experiment: OT_PPARg_PPARgSRC1_1440: Odyssey Thera (OT) 24-hour Protein-Complementation Assay for Peroxisome Proliferator-activated Receptor Gamma/ SRC-1 Co-activator (AID 2283388; active means hit-call score of the fitted dose curve at least 0.9, where 1 is the maximum). The procedure, abridged: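 Protein-fragment complementation between PPARg and coactivator SRC-1 was measured by fluorescence imaging in transiently transfected HEK293T cells after 24 h treatment. Signal was quantified as N/C ratio in the 488 nm channel, with DMSO as negative control.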

Read-out in assay [5]: Tumor necrosis factor receptor superfamily member 6 (Homo sapiens) (UniProt P25445)
Kind of assay: LTEA_HepaRG_FAS: Life Technologies and Expression Analysis (LTEA) Assay for Fas cell surface death receptor (FAS) using HepaRG (AID 2283447). Conditions: mRNA level, 48 h; actives raise or lower the signal. The procedure, abridged:
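Differentiated human HepaRG cells, pre-cultured 48 h, were exposed in duplicate for 48 h to 8-point half-log concentrations (top 100 uM, 0.5% DMSO) in serum-free induction medium; FAS mRNA measured by qRT-PCR, normalized to ACTB/GAPDH/POLR2A, bidirectional fit versus DMSO.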

Read-out in assay [6]: Fatty acid synthase (Homo sapiens) (UniProt P49327)
As to the kind of experiment: LTEA_HepaRG_FASN: Life Technologies and Expression Analysis (LTEA) Assay for Fatty Acid Synthase (FASN) using HepaRG (AID 2283448). The settings on record: mRNA level, 48 h; actives raise or lower the signal. In a few lines:
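Transcript-level assay: HepaRG liver cells are treated for 48 h across an eight-point range topping at 100 uM, and FASN mRNA, normalized to three housekeeping genes, is compared with DMSO controls in both directions.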

Read-out in assay [7]: Cyclin Dependent Kinase Inhibitor 1A (CDKN1A), CDKN1A (gene 1026)
Kind of assay: LTEA_HepaRG_CDKN1A: Life Technologies and Expression Analysis (LTEA) Assay for Cyclin Dependent Kinase Inhibitor 1A (CDKN1A) using HepaRG (AID 2283450). Conditions: mRNA level, 48 h; actives raise or lower the signal. The procedure, abridged:
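Read-out is CDKN1A mRNA by TaqMan qRT-PCR, normalized to three housekeeping genes and fitted in both directions against the DMSO baseline. Human HepaRG cells were treated 48 h with test chemicals up to 100 uM in half-log steps, 0.5% DMSO.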

Read-out in assay [8]: Cyclin D1 (CCND1), CCND1 (gene 595)
As to the kind of experiment: LTEA_HepaRG_CCND1: Life Technologies and Expression Analysis (LTEA) Assay for Cyclin D1 (CCND1) using HepaRG (AID 2283451).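 On AC50: TaqMan qRT-PCR transcript level normalised to ACTB GAPDH and POLR2A housekeeping genes.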 The settings on record: mRNA level, 48 h; actives raise or lower the signal. In a few lines: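 HepaRG plated 48 h, medium switched to serum-free induction medium, chemicals added in duplicate (top 100 uM, half-log steps, 0.5% DMSO) for 48 h, cells lysed, RNA measured by TaqMan qRT-PCR.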

Assay [9] concerns the target Bile acid receptor (Homo sapiens) (UniProt Q96RI1). Kind of assay: OT_FXR_FXRSRC1_1440: Odyssey Thera (OT) 24-hour HEK293T Protein-Complementation Assay for Farnesoid X receptor/SRC-1 Co-activator (AID 2283384; active means hit-call score of the fitted dose curve at least 0.9, where 1 is the maximum). In a few lines:
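Cell-based binding reporter: interaction of FXR with SRC-1 brings reporter fragments together, giving a fluorescence signal read 24 h after dosing of HEK293T cells.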

The nature of assay [10]: CEETOX_H295R_OHPREG: CeeTox H295R High-throughput Steroidogenesis Assay for OH-Pregnenolone (OHPREG) (AID 2283434). Conditions: actives raise or lower the signal. In a few lines:
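Human adrenal H295R cells were prestimulated 48 h with 10 uM forskolin, then exposed 48 h to chemical in 0.1% DMSO. Medium 17alpha-hydroxypregnenolone was quantified by HPLC-MS/MS after MTBE extraction; bidirectional fitting versus DMSO baseline.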

Assay [11] can be described thus: CEETOX_H295R_OHPROG: CeeTox H295R High-throughput Steroidogenesis Assay for OH-Progesterone (OHPROG) (AID 2283435).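 On AC50: 17alpha-hydroxyprogesterone secreted into medium measured by HPLC-MS/MS.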 The settings on record: actives raise or lower the signal. The procedure, abridged:
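Secreted 17alpha-hydroxyprogesterone is read by tandem MS from media of forskolin-primed H295R cells dosed with chemical for 48 h. Activity is fitted in both directions against DMSO baseline; cytotoxic concentrations are re-tested diluted.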

The nature of assay [12]: CEETOX_H295R_ESTRADIOL: CeeTox H295R High-throughput Steroidogenesis Assay for Estradiol (AID 2283440).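 Further: estradiol secreted into medium quantified by LC-MS/MS after dansyl derivatisation.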 Conditions: actives raise or lower the signal. In a few lines: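 Estradiol secreted into the medium was measured by tandem mass spectrometry after liquid-liquid extraction and dansylation. Human H295R cells had been forskolin-primed (10 uM, 48 h) before a 48 h chemical exposure with 0.1% DMSO.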

A short description of assay [13]: CEETOX_H295R_ESTRONE: CeeTox H295R High-throughput Steroidogenesis Assay for Estrone (AID 2283441).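 Further: estrone secreted into medium measured by LC-MS/MS after dansyl derivatization.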 The settings on record: actives raise or lower the signal. The procedure, abridged: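 H295R cells; 48 h forskolin (10 uM) prestimulation; 48 h compound exposure, 0.1% DMSO final. Medium estrone: MTBE extraction, dansyl derivatization, HPLC-MS/MS. Bidirectional fit vs DMSO.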

The nature of assay [14]: CEETOX_H295R_PROG: CeeTox H295R High-throughput Steroidogenesis Assay for Progesterone (PROG) (AID 2283442).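 On AC50: human H295R adrenal cells primed with 10 µM forskolin before dosing; progesterone secreted into medium by H295R cells measured by HPLC-MS/MS.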 Conditions: actives raise or lower the signal. In a few lines:
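Steps: seed H295R cells and let them adhere overnight; prime 48 h with 10 uM forskolin; dose with compound in DMSO at 0.1% final for 48 h; extract medium steroids with MTBE; measure progesterone by LC-MS/MS. MTT viability was run in the same wells.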

Assay [15] is described as follows: CEETOX_H295R_11DCORT: CeeTox H295R High-throughput Steroidogenesis Assay for 11-Deoxycortisol (11DCORT) (AID 2283432). Conditions: actives raise or lower the signal. The procedure, abridged: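 H295R cells prestimulated 48 h with 10 uM forskolin, then exposed 48 h to chemical in 0.1% DMSO. 11-Deoxycortisol in medium quantified by HPLC-MS/MS after MTBE extraction; bidirectional fit versus DMSO. MTT viability read in same wells.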

Assay [16] in a line: CEETOX_H295R_ANDR: CeeTox H295R High-throughput Steroidogenesis Assay for Androstenedione (ANDR) (AID 2283436). Conditions: actives raise or lower the signal. In a few lines:
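H295R human adrenal cells (passages ≤10) were exposed to test chemicals for 48 h; androstenedione in medium was MTBE-extracted and quantified by HPLC-MS/MS against a 7-point standard curve. Bidirectional fitting used DMSO as baseline.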

Assay [17] is described as follows: CEETOX_H295R_CORTIC: CeeTox H295R High-throughput Steroidogenesis Assay for Corticosterone (CORTIC) (AID 2283437).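 Further: corticosterone secreted into medium quantified by mass spectrometry.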 Conditions: actives raise or lower the signal. The procedure, abridged:
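H295R cells were prestimulated 48 h with 10 uM forskolin, then exposed 48 h to test chemical in 0.1% DMSO. Medium corticosterone was MTBE-extracted and quantified by HPLC-MS/MS; bidirectional fit versus DMSO baseline.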

Assay [18] in a line: CEETOX_H295R_CORTISOL: CeeTox H295R High-throughput Steroidogenesis Assay for Cortisol (AID 2283438).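 Further: cortisol secreted into medium quantified by LC-MS/MS.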 Conditions: actives raise or lower the signal. In a few lines: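 Human adrenocortical H295R cells (passage ≤10) received test chemicals for 48 h after forskolin priming. Secreted cortisol was measured by LC-MS/MS.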
Assay [19] is described as follows: CEETOX_H295R_DOC: CeeTox H295R High-throughput Steroidogenesis Assay for DOC (AID 2283439). The settings on record: actives raise or lower the signal. In a few lines: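 Secreted DOC was quantified from H295R media by HPLC-MS/MS after 48 h chemical exposure following 48 h forskolin (10 uM) prestimulation. Values were fitted in both directions relative to DMSO, the negative control and baseline.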

Read-out in assay [20]: Cyclin D2 (CCND2), CCND2 (gene 894)
Kind of assay: LTEA_HepaRG_CCND2: Life Technologies and Expression Analysis (LTEA) Assay for Cyclin D2 (CCND2) using HepaRG (AID 2283449).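 Further: CCND2 transcript measured by TaqMan qRT-PCR and normalised to three housekeeping genes.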 Conditions: mRNA level, 48 h; actives raise or lower the signal. In a few lines:
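Differentiated human HepaRG cells were exposed for 48 h in serum-free induction medium to eight half-log concentrations topping at 100 uM (0.5% DMSO vehicle). CCND2 mRNA was quantified by TaqMan qRT-PCR, normalised to ACTB, GAPDH and POLR2A, and fitted bidirectionally against DMSO.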

Chain of Bile acid receptor (Homo sapiens) (Q96RI1 whole entry, looked up, the tested form may be a part): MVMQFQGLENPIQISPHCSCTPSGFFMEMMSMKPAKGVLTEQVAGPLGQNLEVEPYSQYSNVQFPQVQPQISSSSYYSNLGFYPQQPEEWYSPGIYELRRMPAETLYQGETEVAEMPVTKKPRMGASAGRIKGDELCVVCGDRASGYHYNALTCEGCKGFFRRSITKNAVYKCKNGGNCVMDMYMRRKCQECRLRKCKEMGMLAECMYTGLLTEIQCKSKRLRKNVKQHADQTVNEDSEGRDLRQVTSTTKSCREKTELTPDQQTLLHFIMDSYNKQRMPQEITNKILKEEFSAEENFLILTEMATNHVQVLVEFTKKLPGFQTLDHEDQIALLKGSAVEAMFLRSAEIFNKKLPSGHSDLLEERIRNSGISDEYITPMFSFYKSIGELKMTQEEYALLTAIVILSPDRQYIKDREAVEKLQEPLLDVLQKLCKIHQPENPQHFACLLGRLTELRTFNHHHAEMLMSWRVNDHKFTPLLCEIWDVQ
Chain of Fatty acid synthase (Homo sapiens) (P49327 whole entry, looked up): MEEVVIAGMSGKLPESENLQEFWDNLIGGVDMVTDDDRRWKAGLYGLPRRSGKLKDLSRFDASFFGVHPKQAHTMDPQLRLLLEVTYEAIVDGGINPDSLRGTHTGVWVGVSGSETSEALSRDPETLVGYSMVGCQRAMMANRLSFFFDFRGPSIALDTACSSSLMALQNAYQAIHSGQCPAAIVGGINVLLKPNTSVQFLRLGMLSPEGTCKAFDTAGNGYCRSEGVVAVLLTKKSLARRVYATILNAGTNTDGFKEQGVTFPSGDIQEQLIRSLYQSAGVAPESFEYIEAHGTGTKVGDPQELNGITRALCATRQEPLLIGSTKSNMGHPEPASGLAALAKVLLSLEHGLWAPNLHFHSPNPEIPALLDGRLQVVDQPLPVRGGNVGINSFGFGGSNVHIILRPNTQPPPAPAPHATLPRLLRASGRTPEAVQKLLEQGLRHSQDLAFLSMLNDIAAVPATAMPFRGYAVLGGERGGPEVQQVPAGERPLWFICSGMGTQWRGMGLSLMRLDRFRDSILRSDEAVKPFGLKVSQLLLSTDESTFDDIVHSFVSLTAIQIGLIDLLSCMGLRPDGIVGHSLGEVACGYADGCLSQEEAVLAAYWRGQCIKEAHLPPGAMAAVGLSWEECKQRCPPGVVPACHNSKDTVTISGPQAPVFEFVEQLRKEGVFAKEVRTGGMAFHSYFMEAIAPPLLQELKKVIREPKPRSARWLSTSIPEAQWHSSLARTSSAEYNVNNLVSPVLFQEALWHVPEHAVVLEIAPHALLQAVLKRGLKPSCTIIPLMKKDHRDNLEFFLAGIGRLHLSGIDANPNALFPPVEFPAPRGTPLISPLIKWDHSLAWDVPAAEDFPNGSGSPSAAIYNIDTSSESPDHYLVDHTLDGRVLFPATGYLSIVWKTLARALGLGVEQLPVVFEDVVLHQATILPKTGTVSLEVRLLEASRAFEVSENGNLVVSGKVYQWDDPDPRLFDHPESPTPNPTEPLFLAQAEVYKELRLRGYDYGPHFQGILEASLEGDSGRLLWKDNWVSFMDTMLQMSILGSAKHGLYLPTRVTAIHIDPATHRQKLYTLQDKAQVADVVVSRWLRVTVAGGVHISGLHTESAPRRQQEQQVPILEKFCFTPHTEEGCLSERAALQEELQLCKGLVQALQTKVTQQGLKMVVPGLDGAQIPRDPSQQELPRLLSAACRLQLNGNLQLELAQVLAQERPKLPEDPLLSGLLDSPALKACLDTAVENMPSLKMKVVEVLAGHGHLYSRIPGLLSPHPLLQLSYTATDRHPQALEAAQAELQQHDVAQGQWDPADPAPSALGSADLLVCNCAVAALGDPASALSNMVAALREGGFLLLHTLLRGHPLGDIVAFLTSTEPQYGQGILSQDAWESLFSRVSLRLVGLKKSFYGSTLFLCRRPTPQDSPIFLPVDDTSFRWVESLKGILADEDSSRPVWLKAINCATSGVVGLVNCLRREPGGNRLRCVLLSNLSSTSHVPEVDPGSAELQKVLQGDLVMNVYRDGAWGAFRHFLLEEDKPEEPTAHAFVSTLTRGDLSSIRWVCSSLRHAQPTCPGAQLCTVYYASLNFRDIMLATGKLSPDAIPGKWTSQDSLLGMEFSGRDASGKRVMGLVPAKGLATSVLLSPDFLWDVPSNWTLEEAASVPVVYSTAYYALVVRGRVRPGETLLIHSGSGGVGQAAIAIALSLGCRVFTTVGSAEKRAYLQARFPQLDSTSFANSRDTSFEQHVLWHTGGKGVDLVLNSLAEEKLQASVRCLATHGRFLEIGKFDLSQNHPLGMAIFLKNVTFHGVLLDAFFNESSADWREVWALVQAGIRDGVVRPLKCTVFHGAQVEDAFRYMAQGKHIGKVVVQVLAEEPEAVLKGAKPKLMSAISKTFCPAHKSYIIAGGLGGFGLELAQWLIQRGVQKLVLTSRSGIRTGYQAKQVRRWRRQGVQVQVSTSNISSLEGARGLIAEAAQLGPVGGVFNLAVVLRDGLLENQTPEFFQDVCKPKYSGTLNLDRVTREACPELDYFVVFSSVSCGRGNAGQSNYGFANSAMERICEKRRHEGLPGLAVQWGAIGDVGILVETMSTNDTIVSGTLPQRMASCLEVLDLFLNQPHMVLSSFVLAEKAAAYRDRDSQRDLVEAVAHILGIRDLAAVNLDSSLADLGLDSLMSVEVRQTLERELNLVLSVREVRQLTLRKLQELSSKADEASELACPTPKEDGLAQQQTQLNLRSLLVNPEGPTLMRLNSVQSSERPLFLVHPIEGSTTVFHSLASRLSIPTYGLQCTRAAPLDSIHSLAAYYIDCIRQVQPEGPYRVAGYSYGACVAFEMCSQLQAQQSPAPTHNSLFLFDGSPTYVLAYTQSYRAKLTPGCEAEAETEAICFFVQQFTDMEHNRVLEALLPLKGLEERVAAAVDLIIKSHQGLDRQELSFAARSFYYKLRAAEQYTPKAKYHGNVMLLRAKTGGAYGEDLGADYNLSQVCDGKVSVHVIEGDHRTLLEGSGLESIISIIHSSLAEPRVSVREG
Chain of Peroxisome proliferator-activated receptor gamma (Homo sapiens) (P37231 whole entry, looked up, the tested form may be a part): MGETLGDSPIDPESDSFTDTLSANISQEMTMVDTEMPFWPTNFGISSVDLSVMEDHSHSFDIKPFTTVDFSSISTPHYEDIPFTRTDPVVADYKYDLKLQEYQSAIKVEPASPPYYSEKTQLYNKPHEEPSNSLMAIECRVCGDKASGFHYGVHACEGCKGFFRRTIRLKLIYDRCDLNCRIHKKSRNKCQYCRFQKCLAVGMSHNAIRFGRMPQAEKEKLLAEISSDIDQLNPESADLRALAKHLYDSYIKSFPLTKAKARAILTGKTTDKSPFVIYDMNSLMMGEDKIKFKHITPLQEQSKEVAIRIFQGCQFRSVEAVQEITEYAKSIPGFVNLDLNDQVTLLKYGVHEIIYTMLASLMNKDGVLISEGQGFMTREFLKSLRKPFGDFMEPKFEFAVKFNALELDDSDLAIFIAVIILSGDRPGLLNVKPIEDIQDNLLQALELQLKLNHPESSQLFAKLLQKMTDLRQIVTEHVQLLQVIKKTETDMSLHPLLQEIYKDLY
Chain of Estrogen receptor (Homo sapiens) (P03372 whole entry, looked up): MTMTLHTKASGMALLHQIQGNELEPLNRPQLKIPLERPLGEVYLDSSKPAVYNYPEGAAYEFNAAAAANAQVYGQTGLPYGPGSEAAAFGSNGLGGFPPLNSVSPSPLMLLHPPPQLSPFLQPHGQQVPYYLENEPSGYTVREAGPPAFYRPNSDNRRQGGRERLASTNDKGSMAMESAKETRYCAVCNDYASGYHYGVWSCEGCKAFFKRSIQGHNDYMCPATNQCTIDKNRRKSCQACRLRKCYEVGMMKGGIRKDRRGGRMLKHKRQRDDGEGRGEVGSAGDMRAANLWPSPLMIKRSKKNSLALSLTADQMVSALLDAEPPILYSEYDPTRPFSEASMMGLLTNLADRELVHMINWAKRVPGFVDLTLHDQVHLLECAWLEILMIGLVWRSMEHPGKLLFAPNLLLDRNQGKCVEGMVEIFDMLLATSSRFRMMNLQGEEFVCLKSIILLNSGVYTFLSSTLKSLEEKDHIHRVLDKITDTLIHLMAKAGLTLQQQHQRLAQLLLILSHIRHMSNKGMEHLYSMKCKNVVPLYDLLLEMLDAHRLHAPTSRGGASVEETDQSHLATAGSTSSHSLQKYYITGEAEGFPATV

For `O=S1OCC2C(CO1)C1(Cl)C(Cl)=C(Cl)C2(Cl)C1(Cl)Cl` (stereo not given), the result in [1], in assay [3], in [4], in assay [5], in assay [6] and in assay [8] was inactive. The half-maximal activity concentration (AC50) in [2] was 39.2 µM (active); in assay [7] it was 79.1 µM (active).
For `CC(C)OC(=O)Nc1cccc(Cl)c1`, the molecule was called inactive in assay [1], in assay [9], in assay [3], in assay [4], in assay [10] and in [11]. Further, the molecule was classed as inactive in assay [12], in [14], in [5], in assay [6], in assay [7] and in assay [8]. Moreover, the half-maximal activity concentration (AC50) in [2] was 48.4 µM (active); in assay [13] it was 15.6 µM (active).
As for `C#CCN1C(=O)COc2cc(F)c(N3C(=O)C4=C(CCCC4)C3=O)cc21`, the call in [1], in [3], in assay [4], in assay [15], in assay [10] and in assay [11] was inactive. The molecule was called inactive in assay [16], in [17], in assay [18], in [19], in assay [12] and in assay [13]. Besides, the outcome in assay [14], in [5], in [6], in assay [7] and in assay [8] was inactive.
Turning to `O=C(Nc1ccccc1)Nc1cnns1`, the molecule was called inactive in assay [1], in [9], in [3], in assay [4], in assay [5] and in assay [7]. The AC50 was 72.7 µM (active) in assay [6] and 74.7 µM (active) in [8].
Take `COP(=S)(OC)Oc1ccc([N+](=O)[O-])cc1`: the molecule was classed as inactive in assay [1], in assay [3], in assay [4], in assay [10], in [12] and in [13]. The call in assay [5], in assay [6], in [20], in assay [7] and in assay [8] was inactive. In addition, the AC50 was 36.8 µM (active) in assay [2], 50 µM (active) in assay [9], 3.28 µM (active) in [11] and 9.85 µM (active) in [14].
On to `CNC(=O)/C=C(\C)OP(=O)(OC)OC`, for which the molecule was called inactive in [1], in [9], in assay [3], in assay [4], in assay [15] and in [10]. Further, the outcome in [11], in [17], in [18], in [19], in assay [12] and in assay [13] was inactive. The molecule was classed as inactive in assay [14], in [5], in assay [6], in assay [20], in [7] and in assay [8].

The record behind these values is PubChem BioAssay (EPA / NIEHS).
